Measurements published in ChEMBL document CHEMBL3988442, “University of Dundee, Small-Polar-MMV Screening Library” (2021).
Out of some 48,000 compounds screened, about 13,000 (27%) showed an effect of 50% or more. Some of the results follow.

These compounds were tested on Wolbachia pipientis (assay: Anti-Wolbachia Cell-Based Screen). Settings: 5 µM.
Type: functional
Set-up: scale not given: in the data most compounds retested in dose-response had high values

SMILES | Percent Effect [%]
c1ccc(Oc2cc(CNCC3CNc4ccnn4C3)ccn2)cc1 (stereo unspecified) | 3.776
Cc1cc(NCCSc2nccn2C)n2nc(C)c(C)c2n1 | 108.3
CC(=O)NCC1CCN(c2ccnc3ccc(Br)cc23)CC1 | 3.515
CN(Cc1cncnc1)Cc1cn2c(n1)CN(C1CCOC1)CC2.O=C(O)C(F)(F)F.O=C(O)C(F)(F)F (stereo unspecified) | -14.81
O=C(NC1CCN(c2cccc(C(F)(F)F)n2)CC1)C1CC1 | -2.588
COCc1ccccc1CNc1cc(N2CCCC2CO)ncn1 (stereo unspecified) | 1.416
Cc1cc(Br)c(O)c(-c2nc(N3CCOCC3)sc2C)c1 | 133.3
CC(C)n1cnc2c1C(C(=O)N1CCCC1)N(S(C)(=O)=O)CC2 (stereo unspecified) | -12.38
NCCc1c(-c2ccccc2)[nH][nH]c1=O.O=C(O)C(=O)O | 104.8
CC(C)=CCN1CCN(C(=O)CSc2ccccn2)[C@H]2CS(=O)(=O)C[C@H]21 | 6.252
CC(C)c1nc(CN(C)Cc2cnc(N3CCOCC3)nc2)no1 | -9.471
Cc1nc(-c2nnc(SCC(=O)O)n2C(C)c2ccccc2)co1 (stereo unspecified) | -6.545
Cc1ccc(OC2(C(=O)O)CCN(C/C=C/c3ccco3)CC2)cn1 | 1.431
O=S(=O)(NCCc1c[nH]c2ccc(F)cc12)C1CCOCC1 | -14.21
CCSCCNc1cc(C)nc2c(C)c(C)nn12 | 76.05
O=C1CCOCCN1Cc1ccc(Cl)c(F)c1 | -26.47
CCOCCn1c(=O)[nH]c2cc(C(=O)N(C)CCc3cn[nH]c3)ccc21 | -12.36
CCS(=O)(=O)N1CCC(NCC2CNc3cc(C)nn3C2)CC1 (stereo unspecified) | -5.639
Cc1ccc(CN2CCC3(CCCN3S(C)(=O)=O)CC2)s1.O=C(O)C(F)(F)F | -3.179
COc1ccc2c(c1)C1(CCN(Cc3ccoc3)CC1)N(C)CC2 | -15.48
COC(=O)CCN(C)C(=O)c1ccc(-c2cscn2)cc1 | -8.458
C[S+]([O-])c1ccc(NC(=O)CC2=CCCCC2)cc1 (stereo unspecified) | -2.422
CN(C)CCN1C(=O)CCCC12CCCN(C(=O)c1ccncc1)C2.O=C(O)C(F)(F)F.O=C(O)C(F)(F)F (stereo unspecified) | 106.1
CS(=O)(=O)NC[C@]12COC[C@H]1CN(CCc1ccccc1)C2.O=C(O)C(F)(F)F | 1.225

SMILES | Percent Effect [%]
CC(C)n1nnc2c(sc3nc(N4CCOCC4)c4c(c32)CCC4)c1=O | 121.1
O=C1COc2ccc(S(=O)(=O)N3CCOCC3)c3c2N1CCC3 | 16.87
Cc1ccnc(C(NC(=O)c2ccc(O)nc2C)C2CC2)n1 (stereo unspecified) | 19.85
Cc1csc2c(C3CCCN(C(=O)Cn4cncn4)C3)nc(C)n12 (stereo unspecified) | 83.22
F[C@@H]1CN(CC2CC2)C[C@@H]1OCc1nc2ncccc2[nH]1 | -13.13
Cn1ccc(C(=O)NCc2ccccc2Cn2ccnc2)cc1=O | -5.249
COc1ccc(CNC(=O)NC2CCC(O)CC2)c(C(F)(F)F)c1 (stereo unspecified) | 20.35
COCCC(=O)N1CCCC2(CCC(=O)N(CCc3c[nH]cn3)C2)C1 (stereo unspecified) | 0.09306
Cn1nnc2cc(C(=O)N3CCCC3Cc3ccccc3)ccc21 (stereo unspecified) | -4.659
Cc1ccc(NCc2cn3c(n2)CN(Cc2ccc(C)o2)CC3)nn1.O=C(O)C(F)(F)F.O=C(O)C(F)(F)F | -14.5
Cc1cnn(CC2CCCN2C(=O)c2cc(O)nc3ccccc23)c1 (stereo unspecified) | 145.5
COC(=O)CN(Cc1ccccc1C)C(=O)CCNC(=O)C(C)(C)C | 10.54
Cl.OC1(Cn2ccc3ncccc32)CCN(Cc2ccccc2F)CC1 | 103.8
CC(=O)N1CCCN(C(=O)Cc2ccc3c(c2)OCO3)CC1 | 1.177
CCc1c(C)nc2n(c1=O)CC(C(=O)Nc1nccs1)CS2 (stereo unspecified) | 17.24
CN(C)CCOCC1CN(Cc2ccsc2)Cc2ccnn2C1.O=C(O)C(F)(F)F.O=C(O)C(F)(F)F.O=C(O)C(F)(F)F (stereo unspecified) | -16.3
CCCc1nc(C)cc(NC(C)Cc2cnccn2)n1 (stereo unspecified) | 10.99
CCC[C@@H]1CN(S(=O)(=O)c2ccc3[nH]c(=O)[nH]c3c2)C[C@H]1NC(C)=O | -12.43
c1cc(CNCCC2CCCO2)ccn1 (stereo unspecified) | -4.656
Cc1c[nH]c(C2COCCN2C(=O)CCc2c(C)n[nH]c2C)n1 (stereo unspecified) | 111
CCc1oc(C(=O)N(C)Cc2ccncc2)cc1CN(CC)CC | 110.2
Cc1cc(CN2CCN(C(C)C(=O)NCc3cccs3)CC2)no1 (stereo unspecified) | -4.683
CC(C)CN1C(=O)C2(CCN(Cc3nccs3)C2)c2ccccc21.O=C(O)C(F)(F)F (stereo unspecified) | 21.56
CN1CCN(c2cnn(Cc3ccc(S(C)(=O)=O)cc3)c(=O)c2)CC1 | 4.016

SMILES | Percent Effect [%]
COc1ccccc1OC1CN(C(=O)Cc2c(C)nc(N)nc2C)C1 | -25.47
CN(Cc1nnc(C2CC2)n1C)C1CCN(Cc2ccccc2F)C1 (stereo unspecified) | 2.374
CCn1ncnc1CN1CCC(CNC(=O)c2cccc(C)c2)C1 (stereo unspecified) | 94.27
CC(C)Cc1noc(CN2CCC(C(=O)NCC3CCCO3)CC2)n1 (stereo unspecified) | 11.96
CCOc1cccc(CCNC(=O)Cc2ccn[nH]2)n1 | -27.67
Cn1ccnc1C(O)(CCNCc1ccc(Cl)o1)C(F)(F)F (stereo unspecified) | -7.652
Cc1nc2cc(OCc3nc(C(=O)NC(C)(CO)CO)co3)ccc2s1 | 17.49
CCC(=O)NCc1cc(Br)c(OC)c(OC)c1 | -2.986
CNC(=O)c1cc2c(nc1NCC(C)C)CCN(S(=O)(=O)N(C)C)CC2 | -14.23
CC(Cn1cncn1)NC1CCN(Cc2cccc(O)c2)CC1 (stereo unspecified) | -16.09
COCCOCC(=O)NC(C#N)c1ccccc1C (stereo unspecified) | -6.044
O=C(NCc1cccc(F)c1)NC1CCCN(c2ncccn2)C1 (stereo unspecified) | 12.98
CN(C)C(=O)c1nnn(-c2ccc(Br)cc2)n1 | 110.9
O=C(c1ccc2sccc2c1)N1CCC(C(=O)O)(n2cccn2)CC1 | -6.348
O=C1Nc2ccccc2CN(CC2CC2)C12CCNC2 (stereo unspecified) | 99.74
O=C(CN1CCCCC1Cn1cncn1)NCCc1ccc(F)cc1 (stereo unspecified) | -1.768
OCc1csc(N2CCCC(COc3cccc(F)c3)C2)n1 (stereo unspecified) | 96.77
Cc1ccc(N2Cc3cnn(C)c3C(COCC3CC3)C2)nn1.O=C(O)C(F)(F)F.O=C(O)C(F)(F)F (stereo unspecified) | 105.5
CCN1CCN(c2ccc(F)cc2C(C)NCc2nc(C)no2)CC1 (stereo unspecified) | 5.378
CCS(=O)(=O)N1CCCC2(CCCN2Cc2cccc(Cl)c2)C1.O=C(O)C(F)(F)F (stereo unspecified) | -14.69
Cn1ccnc1CN1C[C@@H](CN2CCCCCC2)[C@@H](CO)C1 | -5.321
CCc1cc(NCCNC(=O)c2cccnc2)n2nc(C)c(C)c2n1 | 18.31
CN(C)C(=O)COc1ccccc1CNC1CCc2ncnn2C1 (stereo unspecified) | -0.6489
O=C(CNC(=O)C1CC1)Nc1c(F)cccc1Oc1ccccc1 | -3.554

SMILES | Percent Effect [%]
COc1ccc(C(=O)N2CCN(C(=O)Cn3nccc3C)CC2)cc1 | 4.431
COCCN1CC(C(=O)N(C)Cc2cc(-c3cccnc3)no2)CC1=O (stereo unspecified) | -16.5
O=C(NC1CC1)C1CCCN1c1ncnc2ccsc12 (stereo unspecified) | -11.59
CN(Cc1cnn(C)c1)C(=O)NC1CCS(=O)(=O)C1 (stereo unspecified) | -13.78
CCN1CC(O)CN(C(=O)c2cccc(C(F)(F)F)c2)CC1=O (stereo unspecified) | 106.7
c1ccc(O[C@H]2COCCN(Cc3c[nH]c4ccccc34)C2)cc1 | 61.61
CCc1nsc(NC2CCCn3nc(CC)nc32)n1 (stereo unspecified) | 0.3299
Cc1noc(CCCC(=O)N(CCC(=O)O)Cc2ccc(F)c(F)c2)n1 | 101.8
CS(=O)(=O)N[C@@H]1CN(Cc2ccccc2)C[C@H]1O | 118.1
Cc1cc(CNC(=O)c2cc(C(C)C)n(C)n2)ccc1S(C)(=O)=O | -6.268
Cc1nc(C)n(CC2CN(CCn3cccn3)CCO2)n1 (stereo unspecified) | 6.801
Cn1cc(C(=O)N2CCCC2c2ccc3c(c2)OCCO3)ccc1=O (stereo unspecified) | 14.96
CCNC(=O)[C@@H]1C[C@H](N)CN1c1cc(C(F)(F)F)nc(N2CCCC2)n1 | -17.39
CCc1noc(CS(=O)(=O)Cc2ccccc2C)n1 | 2.156
Cc1cc(F)ccc1N1CCC(N2C[C@@H](C)[C@@](C)(O)C2)CC1 | -24.61
CCOC(=O)CCCNc1nc(C(C)(C)C)nc2c1cnn2C | 0.3135
COCCN1CCC1c1cc(NC2CCCC2)nc(C)n1 (stereo unspecified) | 74.49
CCc1nc(C)cc(NC(C)C(=O)Nc2cc(F)ccc2C)n1 (stereo unspecified) | 4.426
CC(C)CN1CCN(C(=O)c2cccnc2-n2cncn2)CC1 | -9.606
CC(C)[C@@H]1CN(C(=O)CN(C)Cc2ccccc2)C[C@H]1C(=O)O | -19.29
CN(Cc1cccnc1)CC1CC12CCN(c1nncs1)CC2.O=C(O)C(F)(F)F.O=C(O)C(F)(F)F.O=C(O)C(F)(F)F (stereo unspecified) | 10.12
CSCC(=O)N1C[C@H]2CC[C@@H]1CN(C1Cc3ccccc3C1)C2 | 0.6506
Cc1cnc(N2CCc3onc(COc4cccnc4)c3C2)nc1 | 88.9
Cc1cccc(-c2nnc(C(C)N3CCn4c(C)nnc4C3)o2)c1 (stereo unspecified) | 3.143
